# Screening results from PubChem.
# A selection: hits, their analogues and other compounds. The true share with any hit is near 4.1%.
# hcDAF-12 act: H. contortus DAF-12 nuclear receptor activators, primary screen, cell-based, luminescence, HEK293, lit1-tk-luc reporter | HEK293 hcDAF-12 lit1-tk-luc reporter; 0% DMSO, 100% Δ7-dafachronic acid | activation, % at 6.8 µM | 370,000 tested, 1.4% active | AID 652067, 2013;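 active means activation above the mean of all tested compounds plus 3 SD, cut at about 5.5% in these data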;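 further: 100% = response to 3 µM Δ7-dafachronic acid high control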
# ssDAF-12 act: S. stercoralis DAF-12 nuclear receptor activators, primary screen, cell-based, luminescence, HEK293, GRIP1 co-expression, lit1-tk-luc | 370,000 tested, 1% active | activation, % at 6.8 µM | HEK293 ssDAF-12/GRIP1 lit1-tk-luc reporter; % of 3 µM dafachronic acid response | AID 652126, 2013;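 active means activation above the mean over all tested compounds plus 3 SD, cut at about 0.9% in these data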;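 further: 0% = DMSO-only wells and 100% = 3 µM delta7-dafachronic acid wells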
# DAX1 inh-1: DAX1 (NR0B1) inhibitors on StAR promoter, primary screen, cell-based, luminescence, SF-1 (NR5A1), full-length DAX-1; AID 652010, 2013; HEK293T StAR-luciferase reporter, SF-1/DAX-1 repression relief; 370,000 tested, 1.1% active; inhibition, % at 6.8 µM;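 active means inhibition above the mean over all tested compounds plus 3 SD, cut at about 3.6% in these data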;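 further: 0% = DAX-1 cells with DMSO and 100% = cells lacking DAX-1 with DMSO; higher inhibition means more luminescence from relief of DAX-1 repression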
# hgDAF-12 ag: H. glycines DAF-12 receptor agonists, primary screen, cell-based, luminescence, HEK293, GAL4 fusion, UAS-luciferase; HEK293 GAL4-hgDAF12 UAS-luciferase reporter, agonist luminescence; normalized to butyrate control; AID 687014, 2013; Nuclear hormone receptor DAF-12 (Heterodera glycines), GAL4 fusion; 370,000 tested, 1.8% active; activation, % at 6.8 µM;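 active means activation above a cutoff set at the mean of all screened compounds plus 3 SD, cut at about 10% in these data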;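 further: 0% = DMSO wells and 100% = sodium butyrate wells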
# DAX1 inh-2: DAX1 (NR0B1) inhibitors, primary screen, cell-based, HEK293, Gal4-DAX1, luciferase luminescence | 340,000 tested, 0.99% active | inhibition, % at 6.75 µM | AID 504766, 2011 | HEK293 Gal4-DAX1 luciferase reporter;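 active means inhibition above the mean over all tested compounds plus 3 SD, cut at about 4.2% in these data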;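 further: 0% = DAX1-transfected cells with DMSO and 100% = empty-vector control cells with DMSO; inhibition shows as a rise in luminescence from relieved DAX1 repression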
# hgDAF12 conf: H. glycines DAF-12 receptor agonists, confirmation, cell-based, luminescence, HEK293, GAL4-LBD fusion; HEK293 GAL4-hgDAF12 luciferase reporter, agonist mode; percent of butyrate response; shares compounds with hgDAF-12 ag; activation, % at 6.8 µM; 3,300 tested, 80% active; AID 743050, 2013;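 active means mean activation over triplicate wells above the hit cutoff derived from the earlier primary screen, cut at about 11% in these data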;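 further: 0% = DMSO low control and 100% = 2 mM sodium butyrate high control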
# LXR ag 2: LXR agonists, Gal4 luciferase reporter, confirmation, counter-screen for hgDAF-12 agonist project, cell-based, luminescence, HEK293, H. glycines campaign | shares compounds with hgDAF-12 ag | 24 h | activation, % at 6.8 µM | 3,300 tested, under 10 active | AID 743051, 2013;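 active means mean activation of the triplicate above a set limit carried over from the primary screen, none filed active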
# Target sequence (P55055 whole entry, looked up, the tested form may be a part): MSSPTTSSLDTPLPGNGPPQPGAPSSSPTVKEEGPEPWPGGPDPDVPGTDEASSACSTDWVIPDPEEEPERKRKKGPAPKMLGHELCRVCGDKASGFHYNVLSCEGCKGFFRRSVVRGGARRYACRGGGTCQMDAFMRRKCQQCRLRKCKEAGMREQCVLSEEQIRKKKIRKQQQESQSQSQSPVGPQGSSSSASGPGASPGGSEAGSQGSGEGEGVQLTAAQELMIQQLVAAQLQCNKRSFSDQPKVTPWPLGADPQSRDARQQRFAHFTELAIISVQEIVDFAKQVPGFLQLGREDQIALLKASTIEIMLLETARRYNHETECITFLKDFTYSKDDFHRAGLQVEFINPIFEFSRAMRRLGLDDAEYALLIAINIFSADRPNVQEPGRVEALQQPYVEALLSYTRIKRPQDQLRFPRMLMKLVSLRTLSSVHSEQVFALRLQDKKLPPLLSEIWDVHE
# The depositor's hits bear a star; . = no result given.
SMILES,hcDAF-12 act,ssDAF-12 act,DAX1 inh-1,hgDAF-12 ag,DAX1 inh-2,hgDAF12 conf,LXR ag 2
C/C(=N\NC(=O)c1cc(-c2ccccc2)nc2ccccc12)c1ccc(Cl)cc1,-1.2,-1.3,-0.3,2.3,.,.,.
O=C(NCC1CCCO1)c1cc(-c2ccccc2F)no1 (stereo unspecified),5.6*,0.0,1.4,19.6*,2.1,33.3*,0.5
COc1ccc(-n2c(COc3ccc(Cl)cc3)nnc2SCc2nc3ccccc3[nH]2)cc1,-2.4,-1.5,-0.5,-0.7,.,.,.
Clc1ccc(-c2nnc(-c3ccccc3Cl)o2)cc1,3.7,-0.4,2.5,13.5*,2.4,19.2*,1.1
COc1cc2c(cc1OC)C(c1ccccc1N)=NCC2,-0.3,-1.2,-0.2,-5.0,.,.,.
Cc1ccc(/C=C(\C#N)c2nc3ccccc3[nH]2)s1,4.9,0.5,3.2,8.0,1.4,.,.
COc1ccc(-n2ncc3c(NC(C)C)ncnc32)cc1,5.4,0.7,3.3,18.9*,0.0,16.7*,0.9
CN(C)CCCNC(=S)N(CCCO)Cc1cc2cc3c(cc2[nH]c1=O)OCO3,4.8,0.5,1.1,15.7*,-0.2,0.5,0.1
COC(=O)c1ccccc1NC(=O)c1cc2ccccc2o1,2.9,-0.4,0.3,3.8,0.9,.,.
Cc1ccc(C(C)(C)NC(=O)C2CCC(=O)N(C3CCCCCC3)C2)cc1 (stereo unspecified),6.0*,-0.3,2.8,13.4*,1.1,14.0*,0.4
O=C(Nc1ccc(O)cc1)c1cc2ccccc2c(=O)s1,1.9,-0.7,1.1,13.7*,2.1,7.5,0.5
O=C(OCc1cn(Cc2cccc(F)c2F)nn1)N1CCOCC1,2.2,-0.2,-1.0,-2.5,.,.,.
COc1ccc(NC(=O)C2=C(C)NC(=S)NC2c2ccc(O)c(OC)c2)cc1 (stereo unspecified),0.1,-1.1,0.3,4.8,0.4,.,.
O=C(Nc1ccccc1)c1cc2ccccc2c(=O)s1,4.3,-0.6,2.1,18.0*,1.7,14.5*,0.6
O=C(Nc1ccc2c(c1)OCCO2)c1ccc2nccnc2c1,4.9,-0.4,4.3*,14.7*,-1.0,15.2*,0.7
CC(=O)CCc1oc2ccccc2c1-c1ccccc1,-0.7,-1.6,-0.3,1.0,-0.2,.,.
Cc1ccc(C2c3[nH]c4ccccc4c3C[C@H]3C(=O)N(c4ccccc4C(=O)NCCCN4CCOCC4)C(=O)N23)cc1 (stereo partly specified),2.0,-1.2,-0.8,0.7,0.3,.,.
C[C@H]1CCCN1c1cccc2c1S(=O)(=O)N1CC[C@H](C1)O2,-1.3,0.8,-2.0,-1.1,.,.,.
